These results are taken from PubChem BioAssay (NCATS).

Molecules are shown by their SMILES. Inconclusive results are not listed. Unmarked numbers belong to inactive results. The call rests on the fitted dose curve; in most records, active means well fitted inhibition curve with a large enough effect; inconclusive means small, poorly fitted or top-dose-only effect; inactive means no such curve, though single readings can be large or run the other way.

For the experiment, the target named is Retinaldehyde dehydrogenase 3 (Homo sapiens) (UniProt P47895). The experiment can be described thus: qHTS for Inhibitors of the Aldehyde Dehydrogenase Family (ALDH1A3) Primary screen (AID 2061315).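 Further: plate controls were DMSO vehicle for no effect and reference inhibitor for full effect.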 Conditions: ALDH inhibition qHTS; series mostly up to 56 µM; activity change, negative = inhibition: at the top concentration.
As for `COC(=O)C1=C[C@@H](O)[C@@H](O)[C@H](O[C@@H]2O[C@H](CO)[C@@H](O)[C@H](O)[C@H]2OC(=O)/C=C/c2ccccc2)C1`, the “activity change, negative = inhibition” value is 10.1% [at 28 µM].

Take `C[C@@H]1CC[C@]2(C(=O)O)CC[C@]3(C)C(=CCC4[C@@]5(C)C[C@@H](O)[C@@H](O)C(C)(C)C5CC[C@]43C)C2[C@]1(C)O` (stereo partly drawn): the “activity change, negative = inhibition” value is 11% [at 28 µM].

`CNc1cccc(CCOc2ccc3c(c2)CN(CC(F)(F)F)C(=O)[C@H](CC(=O)O)C3)n1`: the “activity change, negative = inhibition” value was -9.21%.

On to `C=CCC/C=C/C#CCCCCCCCC[C@H]1C(=O)O[C@H](C)[C@@H]1O`, for which the “activity change, negative = inhibition” value was 0.317%.

Regarding `CCc1nn(CCO)c(CC)c1Oc1cc(C#N)cc(C#N)c1`, the “activity change, negative = inhibition” value was -1.21%.

`CN1CCN(S(=O)(=O)c2ccc(-c3cnc(N)c(C(=O)Nc4cccnc4)n3)cc2)CC1`: the “activity change, negative = inhibition” value is -1.71% [at 28 µM].

Regarding `C=C[C@]1(C)C[C@H](O)[C@@H]2[C@H](OC(=O)[C@@H]2C)C1/C(C)=C/O[C@@H]1O[C@H](CO)[C@@H](O)[C@H](O)[C@H]1O` (stereo partly drawn), the “activity change, negative = inhibition” value is -10.7% [at 28 µM].

Take `COc1ccc2nccc(C(=O)CC[C@@H]3CCN(CC#Cc4cc(F)cc(F)c4F)C[C@@H]3C(=O)O)c2c1`: the “activity change, negative = inhibition” value was -6.73%.

On to `Cc1cc2nc(NCCCO)n(CC(=O)c3cc(C(C)(C)C)c(O)c(C(C)(C)C)c3)c2cc1C`, for which the “activity change, negative = inhibition” value is -12.7%.

Take `COC(=O)c1ccc(N2CCN(C)CC2)c(NC(=O)c2cccc(OC)c2)c1`: the “activity change, negative = inhibition” value is 5.45%.

With `CO[C@@H]1CC[C@H](OC[C@]2(COC(=O)c3ccc(C)[nH]3)[C@H](OC(C)=O)CC[C@@]3(C)[C@@H]4CC=C(C)[C@@H](C5=C(O)C(=O)OC5O)[C@]4(C)CC[C@@H]32)O[C@H]1C` (stereo partly drawn), the “activity change, negative = inhibition” value is 6.67% [at 16.9 µM].

Turning to `CCOc1ccc(-c2ccc(Cn3c(CC(C)(C)C(=O)O)c(SC(C)(C)C)c4cc(OCc5ccc(C)cn5)ccc43)cc2)cn1`, the “activity change, negative = inhibition” value is 1.59%.

For the compound `C[C@@H]1O[C@@H](O[C@H]2[C@H](O)[C@@H](O[C@@H]3O[C@H](CO)[C@H](O)[C@H](O)[C@H]3O)[C@H](O[C@H]3CC[C@@]4(C)C(CC[C@]5(C)C4CC=C4[C@@H]6CC(C)(C)CC[C@]6(C(=O)O[C@@H]6O[C@H](CO)[C@@H](O)[C@H](O)[C@H]6O)CC[C@]45C)C3(C)C)O[C@@H]2C(=O)O)[C@H](O)[C@H](O)[C@H]1O` (stereo partly drawn), the “activity change, negative = inhibition” value was 4.15% [at 16.9 µM].

With `CC(=O)O[C@H]1CC(C)(C)CC2[C@]13CO[C@@]21CCC2[C@@]4(C)CC[C@H](O[C@@H]5OC[C@H](O[C@@H]6O[C@H](CO)[C@@H](O)[C@H](O)[C@H]6O[C@@H]6OC[C@@H](O)[C@H](O)[C@H]6O)[C@H](O)[C@H]5O[C@@H]5O[C@H](CO)[C@@H](O)[C@H](O)[C@H]5O)[C@@](C)(CO)C4CC[C@@]2(C)[C@]1(C)C[C@H]3O` (stereo partly drawn), the “activity change, negative = inhibition” value was -0.112% [at 16.9 µM].

Turning to `CCC(C)C(=O)OC1CC(O)C23C4OCC5(C(O)CC2C1(C)C(O)O4)C3C(=O)C(O)C1(C)C(O)(c2ccoc2)CC2OC251` (stereo not drawn), the “activity change, negative = inhibition” value is 14.4% [at 16.9 µM].

For `C/C=C(/C=C(C)/C=C/C=C/C=C(\C)C(=O)C12OC1C(O)(CCO)NC2=O)C(=O)OC` (stereo not drawn), the “activity change, negative = inhibition” value is -1.78% [at 28 µM].

Turning to `CC(=O)OC1C(O)C(C)=C(CCC(C)CC(=O)O)C2(C)CCCC(C)(C)C12` (stereo not drawn), the “activity change, negative = inhibition” value was 0.718%.

For `COc1cc2ncnc(Nc3cccc(I)c3)c2cc1OC`, the “activity change, negative = inhibition” value is -10.3%.
